These results are taken from PubChem BioAssay (NCI).

Test in all cases: NCI-60 one-dose screen, 48 h (100 = growth as untreated, 0 = no growth, -100 = all killed)
Experiment [1] relates to NCI-H23 lung. The note with it: 10 µM unless noted.
Experiment [2] concerns NCI-H226 lung. The note with it: 10 µM unless noted.
Experiment [3] has as its system NCI-H322M lung. The note with it: 10 µM unless noted.
Experiment [4] relates to HOP-62 NSCLC. The settings on record: 10 µM unless noted.
Experiment [5] concerns NCI-H460 lung. The note with it: 10 µM unless noted.
Experiment [6] has as its system HOP-92 NSCLC. The note with it: 10 µM unless noted.
Experiment [7] has as its system A549/ATCC NSCLC. The settings on record: 10 µM unless noted.
The subject of experiment [8] is 786-0 renal. The settings on record: 10 µM unless noted.
The test system of experiment [9] is COLO 205 colon. The note with it: 10 µM unless noted.
Experiment [10] relates to DU-145 prostate. The settings on record: 10 µM unless noted.
Experiment [11] relates to K-562 leukemia. The note with it: 10 µM unless noted.
Experiment [12] deals with MALME-3M melanoma. The note with it: 10 µM unless noted.
Experiment [13] relates to MDA-MB-231 breast. The note with it: 10 µM unless noted.
For experiment [14], the system named is RXF 393 renal. The settings on record: 10 µM unless noted.
Experiment [15] has as its system SF-268 CNS. The settings on record: 10 µM unless noted.
In experiment [16] the test system is SF-295 CNS. The note with it: 10 µM unless noted.
Experiment [17] relates to SF-539 CNS. The settings on record: 10 µM unless noted.
Experiment [18] has as its system UACC-257 melanoma. The note with it: 10 µM unless noted.
Experiment [19] concerns M14 melanoma. The note with it: 10 µM unless noted.
The subject of experiment [20] is NCI-H522 lung. The note with it: 10 µM.

Structures are written as SMILES. The panel holds about 83,000 compounds, 20% with a hit somewhere; the sample as a whole holds those more often.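 How to read the values: 0–100, growth inhibition (40 = 60% inhibited); 0, no net growth; -100 to 0, cell death (-40 = 40% of starting cells died; -100 = all dead).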 A number with no mark means an inactive call. Active and inactive are the calls of the source. The calls were made as follows: active = growth percent below 10; inactive = the rest.

Turning to `CC(C)C[C@H](NC(=O)/C=C/Cn1ccc2ccccc2c1=O)B(O)O`, the growth in experiment [1] was 56.3%; in experiment [2], -15.5% (active); in experiment [3], 85.4%; in experiment [4], 44.8%; in experiment [5], 84.6%; in experiment [6] it was 99.7%. In addition, the growth was 69% in experiment [7]; 55.1% in [8]; 49.7% in [9]; 40.6% in experiment [10]; 35.8% in experiment [11]; -30% (active) in experiment [12]. In addition, the growth is 35.1% in experiment [13]; 8.46% (active) in experiment [14]; 24.6% in [15]; 26.8% in [16]; 15.1% in experiment [17]; 43.2% in [18]. Further, the growth in [19] was 21.1%.

For `O=c1oc2c(cc1-c1ccc([N+](=O)[O-])cc1)C(O)Oc1ccccc1-2` (stereo not given), the growth in experiment [1] is 89.3%; in experiment [2] it was 101%; in experiment [3], 107%; in experiment [4], 98.1%; in [5], 97.2%; in experiment [6], -13.6% (active). The growth was 78.7% in experiment [7]; 98% in [8]; 93.5% in [9]; 142% in [10]; 76.8% in [11]; 77.6% in experiment [12]. In addition, the growth in experiment [13] is 114%; in experiment [14] it was 49.1%; in experiment [15], 94.7%; in experiment [16] it was 67.9%; in [17], 93.8%; in experiment [18] it was 89.3%.

Take `c1ccc2nc(N/N=C3\CCCCC3C3CCCCC3)ccc2c1` (stereo not given): the growth in experiment [1] is 40.1%; in experiment [2], 53.8%; in experiment [3], 64.5%; in [4], 8.28% (active); in [5], 39.7%; in [6], -11.3% (active). Moreover, the growth is 60% in experiment [20]; 48.6% in experiment [8]; 41% in experiment [9]; 12.3% in experiment [11]; 46.6% in [12]; 60.8% in experiment [13]. The growth in experiment [15] was 66.8%; in experiment [16] it was 25.9%; in [17] it was 58.8%; in experiment [18], 72.1%; in experiment [19], 72.1%.

With `O=C(COc1ccc(/C=C2\Oc3ccc4ccccc4c3C2=O)cc1)c1ccc(Cl)cc1`, the growth in experiment [1] is 98.2%; in experiment [2] it was 106%; in [3] it was 102%; in [4], 105%; in experiment [5], 110%; in [6], 97.7%. Moreover, the growth in experiment [20] was 61.9%; in experiment [8], 106%; in [9], 124%; in experiment [11], 89.7%; in [12], 110%; in experiment [13] it was 113%. The growth was 97.6% in [15]; 96.9% in experiment [16]; 93.1% in experiment [17]; 103% in experiment [18]; 95% in experiment [19].

On to `C=C(CN1CCc2c([nH]c3ccccc23)C1)c1ccc(C(=O)Nc2ccon2)cc1`, for which the growth in experiment [1] was 85.9%; in experiment [2] it was 92.7%; in [3] it was 125%; in experiment [4], 88.2%; in experiment [5] it was 101%; in experiment [6] it was 31.5%. For the same compound, the growth in experiment [20] is -15% (active); in experiment [8] it was 96%; in experiment [9] it was 83.6%; in experiment [11], 44.2%; in experiment [12], 129%; in [13] it was 78.6%. The growth in experiment [15] was 97.1%; in experiment [16] it was 114%; in experiment [17], 90%; in [18], 97.3%; in experiment [19], 95.6%.

As for `Cc1cc(Cl)ccc1Nc1nc(C(F)(F)F)ccc1C(=O)N/N=C/c1ccc(Cl)cc1`, the growth in experiment [1] was 5.4% (active); in experiment [2], 7.79% (active); in [3] it was -1.86% (active); in experiment [4], -61.2% (active); in experiment [5], -5.33% (active); in [6], -24.1% (active). Further, the growth in [20] is -17.6% (active); in experiment [8] it was -45% (active); in experiment [9] it was -18.7% (active); in [11] it was 5.71% (active); in [12], -0.888% (active); in experiment [13], -22.5% (active). In addition, the growth in experiment [15] was 10.4%; in [16] it was -41.8% (active); in [17], 0.0279% (active); in experiment [18] it was 16.6%; in experiment [19], 0.962% (active).

Consider `COC(=O)c1cc2oc(/C=N\NC(=O)c3cc4oc(C)c(C)c4[nH]3)cc2[nH]1`, for which the growth in experiment [1] is 104%; in experiment [2], 117%; in [3] it was 106%; in experiment [4] it was 110%; in experiment [5], 111%; in experiment [6], -34.1% (active). Also, the growth in experiment [7] was 112%; in experiment [8], 107%; in experiment [9], 94%; in experiment [10], 147%; in [11] it was 84.1%; in experiment [12], 82.5%. Also, the growth was 107% in experiment [13]; 101% in experiment [14]; 106% in experiment [15]; 84.2% in [16]; 101% in [17]; 114% in experiment [18].

`COc1ccc(Cl)cc1Nc1nc(C(F)(F)F)ccc1C(=O)N/N=C/c1c(Cl)cccc1Cl`: the growth in [1] is 74.1%; in experiment [2] it was 59.6%; in [3], 44.7%; in experiment [4] it was 58.5%; in [5] it was 41.6%; in [6] it was 70.9%. Besides, the growth in experiment [20] is 39.2%; in experiment [8], 43.7%; in [9], 35.9%; in [11], 33.8%; in experiment [12], 69.3%; in experiment [13], 46.3%. Further, the growth in experiment [15] is 65%; in experiment [16], 13.8%; in [17], 20.6%; in [18], 60.9%; in experiment [19] it was 71.3%.
